From PubChem BioAssay
A selection: hits, their analogues and other compounds. The true share with any hit is near 3%.
EBV LMP1 NFkB: EBV LMP1-driven NF-kappaB luciferase reporter inhibitors, primary screen, cell-based, luminescence, single point | hit rate 0.69% among 350,000 | LMP1-induced NF-kappaB luciferase reporter cells | AID 504558, 2011 | inhibition, % at 12.5 µM; in the data active = inhibition above about 41%;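 note: 0% = neutral control wells and 100% = reference inhibitor control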
KKLEB tox: cytotoxicity in KKLEB CF airway cells, primary screen, cytotoxicity control for CF NF-kB inhibitor project, cell-based, uHTS, fluorescence assay plates; KKLEB CF airway cells viability, ATPlite luminescence, overnight; active compounds read low; cells stimulated with P. aeruginosa culture filtrate; AID 602141, 2011; activity change (cytotoxicity), % at 5 µM; hit rate 0.36% among 360,000;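 active = corrected activity change at or below -50% at 5 µM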
HIF-2a inh: HIF-2a reporter inhibitors, primary screen, luminescence, 786-0 RCC cells. 786-0 RCC cells HIF-2a reporter, luciferase luminescence, overnight. inhibition, % at 18.8 µM. hit rate 0.72% among 360,000;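 active = inhibition of the luminescence signal of 40% or more relative to plate controls, in a single-dose primary screen at 18.75 µM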
CF NFkB inh: inhibitors of PAF-induced NF-kB signaling, primary screen, cell-based, GFP fluorescence, uHTS. AID 588850, 2011. KKLEB NF-kB-GFP reporter, GFP fluorescence overnight. hit rate 0.86% among 360,000. inhibition, % at 5 µM;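 active = at least 50% inhibition at 5 µM, scaled per plate between neutral and stimulator controls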;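 note: PAF is a Pseudomonas aeruginosa culture filtrate used as stimulus; plate controls were PAF-stimulated DMSO wells for no effect and unstimulated DMSO wells for full effect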
TRPM1 prom inh: inhibitors of MITF-dependent TRPM1 promoter reporter, primary screen, cell-based, SK-MEL-5, single point, luciferase; SK-MEL-5 TRPM1 promoter luciferase, 24 h; inhibition, % at 12.5 µM; hit rate 0.83% among 330,000;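 active = mean inhibition across replicates of 60% or more, whatever share of single replicates reaches that level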
Peg3 prom inh: Peg3 promoter-driven luciferase inhibitors, primary screen, cell-based, HeLa, luciferase luminescence. HeLa PEG-Prom luciferase reporter, overnight. inhibition, % at 20 µM. hit rate 1.7% among 360,000. AID 588405, 2011;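 active = inhibition of at least 50% at 20 µM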
CF NFkB inh conf: inhibitors of PAF-induced NF-kB signaling, retest, confirmation, cell-based, GFP fluorescence, single concentration | shares compounds with CF NFkB inh | KKLEB CF airway cells, overnight | inhibition, % at 5 µM | hit rate 64% among 1,300 | AID 602472, 2012; in the data active = inhibition above about 40%;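 note: stimulus PAF is a Pseudomonas aeruginosa filtrate and not platelet activating factor; plate controls were DMSO wells with stimulus for no effect and unstimulated DMSO wells for full effect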
Mdm2-MdmX confirm: retested Mdm2-MdmX interaction blockers, confirmation, cell-based, luminescence, single concentration, set 2 | hit rate 99% among 740 | SaOS-2 split-luciferase Mdm2/MdmX complementation | shares compounds with HIF-2a inh | inhibition, % at 8 µM;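 active = mean inhibition of the luminescence signal across two replicates at or above 26 percent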
Target sequence (O15151 whole entry, looked up): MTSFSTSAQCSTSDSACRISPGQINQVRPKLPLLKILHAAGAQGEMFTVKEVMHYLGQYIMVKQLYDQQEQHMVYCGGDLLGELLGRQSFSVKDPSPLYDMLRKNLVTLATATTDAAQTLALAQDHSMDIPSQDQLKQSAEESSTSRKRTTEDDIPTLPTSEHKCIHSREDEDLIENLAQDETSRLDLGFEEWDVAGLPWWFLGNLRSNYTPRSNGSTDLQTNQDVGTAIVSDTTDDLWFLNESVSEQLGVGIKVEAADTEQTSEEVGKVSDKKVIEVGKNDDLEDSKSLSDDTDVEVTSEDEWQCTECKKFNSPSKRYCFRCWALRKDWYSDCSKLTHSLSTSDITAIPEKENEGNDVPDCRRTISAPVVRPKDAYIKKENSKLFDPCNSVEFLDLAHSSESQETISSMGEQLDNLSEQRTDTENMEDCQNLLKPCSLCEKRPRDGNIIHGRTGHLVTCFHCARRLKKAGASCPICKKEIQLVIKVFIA
Target sequence (Q00987 whole entry, looked up): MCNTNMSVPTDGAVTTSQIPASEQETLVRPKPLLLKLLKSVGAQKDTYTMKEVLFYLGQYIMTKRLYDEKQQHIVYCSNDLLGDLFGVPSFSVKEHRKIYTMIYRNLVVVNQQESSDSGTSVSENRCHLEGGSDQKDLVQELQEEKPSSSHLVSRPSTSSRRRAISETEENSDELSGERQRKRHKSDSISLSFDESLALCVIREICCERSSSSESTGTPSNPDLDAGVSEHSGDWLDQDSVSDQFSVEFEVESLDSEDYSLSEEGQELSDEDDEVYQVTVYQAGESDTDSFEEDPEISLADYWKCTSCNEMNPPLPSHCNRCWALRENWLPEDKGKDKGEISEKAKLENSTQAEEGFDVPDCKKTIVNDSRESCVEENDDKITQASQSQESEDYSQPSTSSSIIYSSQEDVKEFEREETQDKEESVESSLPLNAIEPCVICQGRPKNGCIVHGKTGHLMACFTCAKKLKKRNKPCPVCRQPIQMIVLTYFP
HIF-2a inh conf: HIF-2a reporter inhibitor retest, confirmation, luminescence, 786-0 RCC cells. shares compounds with HIF-2a inh. HIF-2a luciferase reporter luminescence, overnight. inhibition, % at 18.8 µM. hit rate 56% among 1,800. AID 651580, 2012;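 active = mean inhibition across four replicates of at least 40 percent at the single tested concentration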
HIF-1a cs: HIF-1a luciferase reporter signal reduction – MiaPaCa-2 cells, single concentration, counter-screen for HIF-2a inhibitor project, confirmation | hit rate 72% among 1,800 | shares compounds with HIF-2a inh | inhibition, % at 18.8 µM | MiaPaCa-2 HIF-1a luciferase reporter, desferoxamine, overnight;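 active = mean inhibition of the reporter signal across four replicates at the single tested dose of 50% or more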
The depositor's hits bear a star; u = inconclusive; x = no result shown.

SMILES | EBV LMP1 NFkB | KKLEB tox | HIF-2a inh | CF NFkB inh | TRPM1 prom inh | Peg3 prom inh | CF NFkB inh conf | HIF-2a inh conf | HIF-1a cs | others
COc1ccc(-c2csc3ncnc(Sc4nnnn4C)c23)cc1 | 87* | -23 | 62* | 58* | 7 | 69* | 54* | 62* | 104*
COc1cc(-c2nc(-c3ccc(NC(=O)c4ccc5c(c4)OCO5)cc3)no2)cc(OC)c1OC | 3 | -49 | -138 | 58* | -1 | -77 | 42* | x | x | Mdm2-MdmX confirm=88*
C=C1C(=O)C2=CC1CCC(=O)C1(C)CCC(OC(C)=O)C(C)(C)C1CC2O (configuration not stated) | u | 9 | 86* | 83* | x | 99* | 83* | 95* | 105*
C=CCN1c2ccccc2[C@]23C[C@@H](C(=O)OC)N(C(=O)c4ccc(Br)cc4)C2=NC(C(=O)OC)=C(C(=O)OC)[C@H]13 | 3 | -30 | -12 | 71* | -6 | 74* | 58* | x | x | Mdm2-MdmX confirm=96*
CCC(CO)Oc1cc(NCc2ccc(Cl)cc2Cl)c2ncn(C(C)C)c2c1 (configuration not stated) | -28 | -2 | 20 | 60* | 7 | 14 | 45* | x | x
CCOC(=O)N1C(=O)[C@@](c2ccc(Cl)cc2)(C(C)C)N1C(=O)OCC | -3 | -16 | 68* | 70* | 44 | 100* | 35 | 58* | 85*
Cc1c(Cl)cccc1N1C(=O)CC(Sc2ccccc2N)C1=O (configuration not stated) | -6 | 6 | 1 | 1 | x | 31 | x | x | x
CC(C)(C)C(=O)Cn1ncc(Br)c(Br)c1=O | 61* | -41 | 94* | 78* | 93* | 97* | 38 | 93* | 105*
CC(C)n1c2ccccc2c2cc([N+](=O)[O-])ccc21 | -2 | -21 | 10 | 10 | 8 | 26 | x | x | x
COc1cccc(-c2cnc3c(c2)C(=O)N([C@H](C)CO)C[C@@H](C)[C@H](CN(C)C(=O)Nc2ccccc2F)O3)c1 | -5 | -10 | -4 | 14 | x | 4 | x | x | x
CN(c1ncnc(N)c1[N+](=O)[O-])C1CCCCC1 | 38 | -1 | 19 | 84* | -45 | 31 | 93* | x | x | Mdm2-MdmX confirm=87*
C=C(c1ccc2nc(NC(=O)OC)[nH]c2c1)c1cccs1 | -6 | -14 | -198 | 62* | -11 | -177 | 96* | x | x
CS(=O)(=O)c1ccc(C(=O)OCC(=O)NC23CC4CC(CC(C4)C2)C3)cc1[N+](=O)[O-] | -6 | -16 | 92* | 61* | 45 | 100* | 35 | 64* | 94*
Cc1cc(C)c(C)c(S(=O)(=O)N2CCC(C(=O)N(C)Cc3nc4ccccc4c(=O)[nH]3)CC2)c1C | -1 | -8 | 15 | 16 | -1 | 30 | x | x | x
Cc1c(C=C(C#N)c2ccc([N+](=O)[O-])cc2)c(=O)n(-c2ccccc2)n1C | 1 | 24 | 5 | -34 | -1 | 12 | x | x | x
Cc1ccc(S(=O)(=O)N2CCN(C(=O)COC(=O)COc3ccc(Cl)c(C)c3)CC2)c(C)c1 | 1 | -4 | 4 | -1 | 7 | -4 | x | x | x
O=C(CN1C(=O)CCC1=O)Nc1nc(-c2nc3ccccc3s2)cs1 | -2 | 0 | -260 | 71* | -87 | -251 | 92* | x | x
C=C1C(=O)OC2CC1C(OC(C)=O)CC(C)=CCCC(C)=CCCC2(C)O (configuration not stated) | x | -44 | 92* | 94* | x | 99* | 32 | 92* | 104*
Cc1cc(Br)cn2c(Cc3ccccc3)c(-c3ccc(F)cc3)nc12 | x | -9 | -10 | 45 | x | 8 | x | x | x
CCCc1cc(-c2[nH]ncc2-c2ccc3c(c2)OCCCO3)c(O)cc1O | -5 | -5 | 46* | 50* | 14 | 69* | 68* | 30 | 81*
CC(C)CCNC(=O)C1(C)CCN1Cc1ccc2ccccc2c1 (configuration not stated) | x | -6 | 5 | -15 | x | 4 | x | x | x
CC1=CC(C)(C)Nc2ccc(OC(=O)CN3C(=O)c4ccccc4C3=O)cc21 | 1 | 1 | 88* | 51* | -4 | 102* | -71 | 88* | 96*
O=[N+]([O-])c1ccc(Sc2ncccn2)c([N+](=O)[O-])c1 | -11 | -23 | 1 | 37 | 35 | 11 | x | x | x
Cc1cccc(C)c1NS(=O)(=O)c1ccc(-c2cnc(C3CC3)o2)cc1 | 12 | -31 | 47* | 65* | 74* | 19 | 73* | 35 | 51*
CCOC(=O)C(=Cc1ccc(-n2cncn2)cc1)C(=O)OCC | 11 | -8 | 94* | 75* | 41 | 104* | 22 | 90* | 106*
SMILES | EBV LMP1 NFkB | KKLEB tox | HIF-2a inh | CF NFkB inh | TRPM1 prom inh | Peg3 prom inh | CF NFkB inh conf | HIF-2a inh conf | HIF-1a cs | others
COc1cc(C(C)n2nnc3ccccc32)ccc1O (configuration not stated) | 4 | -6 | 6 | -30 | x | -4 | x | x | x
C[C@@H]1CC=C[C@H]2[C@H]1C(=O)N(Cc1ccccc1)[C@H]2c1ccc2ccccc2c1Br | -5 | -35 | 42* | 74* | -1 | 33 | 54* | 23 | 72*
COCCCN1CCN(C2Cc3ccccc3Sc3ccc(Cl)cc32)CC1 (configuration not stated) | 0 | -23 | 6 | 30 | -12 | 19 | x | x | x
Cn1c(Sc2ccc(Cl)cc2)c(C=O)c2ccccc21 | 22 | -29 | 26 | 76* | 19 | 54* | 81* | x | x | Mdm2-MdmX confirm=92*
O=C(NCCC1=CCCCC1)c1coc(=O)c(Br)c1 | -53 | 11 | 65* | 85* | 3 | 81* | 93* | -10 | 64*
Cc1cc(C)nc(NS(=O)(=O)c2ccc(NS(=O)(=O)c3ccc(F)c(F)c3)cc2)n1 | -5 | -10 | 3 | -5 | x | 1 | x | x | x
CN(C)c1ccc(-c2ccnc3c2CC(C)(C(=O)Nc2cccc(C(F)(F)F)c2)O3)cc1 (configuration not stated) | x | 14 | 3 | 22 | x | 20 | x | x | x
